About 79,000 compounds went through this panel and 15% of them were active in at least one assay; those are over-represented in the sample as a whole. Calls of active or inactive are those of the source. No stated cut-off is given here; in the data, active means growth inhibition above about 70%; inactive means the rest.
Columns and labels:
[1] = NCI Yeast Anticancer Drug Screen. Data for the rad52 strain (AID 147);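 further: 0% = growth of vehicle-treated control cultures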; conditions: S. cerevisiae rad52 mutant growth inhibition, active compounds read high
Procedure, shortened: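 Vehicle-treated cultures served as the reference for growth inhibition of compound-exposed yeast bearing a DNA repair mutation.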

[2] = NCI Yeast Anticancer Drug Screen. Data for the wt1 strain (AID 149);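 further: 0% = growth of vehicle-treated wt1 cultures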; conditions: S. cerevisiae wt1 strain (SPY 50644) growth inhibition, active compounds read high
Procedure, shortened: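 wt1 strain grown with compound or vehicle; inhibition taken from the growth difference.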

[3] = NCI Yeast Anticancer Drug Screen. Data for the rad50EPP+ strain (AID 151);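 further: 0% = growth of vehicle-treated control cultures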; conditions: S. cerevisiae rad50 mutant strain, active compounds read high
Procedure, shortened: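 In this screen, rad50EPP+ yeast were exposed to compounds. Growth inhibition was scored against vehicle-treated controls.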

[4] = NCI Yeast Anticancer Drug Screen. Data for the rad50 strain (AID 155);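 further: 0% = growth of vehicle-only cultures of the same strain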; conditions: S. cerevisiae rad50 strain growth inhibition, active compounds read high
Procedure, shortened: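 DNA repair mutant yeast, compound exposure, growth read-out; inhibition is taken relative to vehicle.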

[5] = NCI Yeast Anticancer Drug Screen. Data for the mec2-1 strain (AID 157); conditions: S. cerevisiae mec2-1 strain, active compounds read high
Procedure, shortened: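 Vehicle-treated cultures served as reference for growth inhibition of compound-exposed mec2-1 yeast.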

[6] = NCI Yeast Anticancer Drug Screen. Data for the rad14 strain (AID 159);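 further: 0% = growth of vehicle-treated control cultures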; conditions: S. cerevisiae rad14 strain growth inhibition, active compounds read high
Procedure, shortened: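 DNA repair-defective yeast, compound-exposed; % growth inhibition derived by comparison with vehicle-treated controls.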

[7] = NCI Yeast Anticancer Drug Screen. Data for the sgs1 mgt1 strain (AID 161);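 further: 0% = growth of cultures given vehicle only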; conditions: S. cerevisiae sgs1 mgt1 strain, active compounds read high
Procedure, shortened: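 Test agents were incubated with a DNA-repair-mutant yeast strain. Growth was then read and compared against vehicle-treated controls.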

[8] = NCI Yeast Anticancer Drug Screen. Data for the CLN2oe strain (AID 163);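 further: 0% = growth of vehicle-only control cultures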; conditions: S. cerevisiae CLN2oe strain, active compounds read high
Procedure, shortened: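 Inhibition relative to vehicle-treated yeast is reported. Cells: strain with genetic alteration in cell-cycle control, grown with compound.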

[9] = NCI Yeast Anticancer Drug Screen. Data for the cln2 rad14 strain (AID 165);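 further: 0% = growth equal to vehicle treated cultures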; conditions: S. cerevisiae cln2 rad14 strain, active compounds read high
Procedure, shortened: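 Each compound was tested on cln2 rad14 yeast. Inhibition of growth was calculated against vehicle-exposed controls.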

[10] = NCI Yeast Anticancer Drug Screen. Data for the bub3 strain (AID 167); conditions: S. cerevisiae bub3 mutant strain, active compounds read high
Procedure, shortened: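 In this screen, a yeast mutant lacking normal mitotic checkpoint function is challenged with compound. Relative growth versus vehicle gives the inhibition value.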

[11] = NCI Yeast Anticancer Drug Screen. Data for the wt2 strain (AID 169);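 further: 0% = growth of vehicle-treated yeast cultures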; conditions: S. cerevisiae wt2 strain growth inhibition, active compounds read high
Procedure, shortened: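 Inhibition of yeast growth was determined after compound treatment, normalised to controls receiving only vehicle.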

[12] = NCI Yeast Anticancer Drug Screen. Data for the mlh1 strain (AID 171);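 further: 0% = growth of vehicle-treated control cultures of the same strain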; conditions: S. cerevisiae mlh1 strain growth inhibition, active compounds read high
Procedure, shortened: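 Vehicle-normalised growth inhibition of a repair- or checkpoint-altered yeast strain following compound treatment.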

[13] = NCI Yeast Anticancer Drug Screen. Data for the sgs1 strain (AID 173);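 further: 0% = growth of vehicle-only control cultures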; conditions: S. cerevisiae sgs1 mutant, active compounds read high
Procedure, shortened: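 Screen format: yeast with repair or checkpoint alterations, compound exposure, growth read relative to vehicle.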

[14] = NCI Yeast Anticancer Drug Screen. Data for the mlh1 rad18 strain (AID 175); conditions: S. cerevisiae mlh1 rad18 strain growth inhibition, active compounds read high
Procedure, shortened: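 Vehicle-treated cultures served as the reference for growth inhibition in a yeast strain carrying DNA damage repair alterations exposed to each compound.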

[15] = NCI Yeast Anticancer Drug Screen. Data for the rad18 strain (AID 177); conditions: S. cerevisiae rad18 mutant growth inhibition, active compounds read high
Procedure, shortened: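 Test articles were incubated with altered yeast defective in DNA damage repair. Results are given as inhibition of growth versus vehicle.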

[16] = at 5.0 µM (retest, dose inferred, filed as 0.5)
[17] = at 50.0 µM (retest, dose inferred, filed as 5.0)

Measured: growth inhibition

C[C@]12CCc3nonc3C1CC[C@@H]1C2CC[C@]2(C)C(=O)CCC12 (stereo partly drawn)
active: [4]; at 100.0 µM 76% | [7]; [17] 73% | [7]; at 50.0 µM 81.5% | [10]; [17] 76% | [13]; at 100.0 µM 78%
inactive: [1]; at 1.2 µM 4% | [1]; at 3.7 µM 5% | [1]; at 11.0 µM 22% | [1]; at 33.0 µM 36% | [1]; at 100.0 µM 66% | [2]; at 1.2 µM 0% | [2]; at 3.7 µM -2% | [2]; at 11.0 µM -4% | [2]; at 33.0 µM 6% | [2]; at 100.0 µM 21% | [3]; at 1.2 µM 0% | [3]; at 3.7 µM 1% | [3]; at 11.0 µM 5% | [3]; at 33.0 µM 12% | [3]; at 100.0 µM 13% | [4]; at 1.2 µM 11% | [4]; at 3.7 µM 7% | [4]; [16] 51% | [4]; at 11.0 µM 28% | [4]; at 33.0 µM 62% | [4]; [17] 68% | [4]; at 50.0 µM 68% | [5]; at 1.2 µM -1% | [5]; at 3.7 µM -3% | [5]; [16] 26% | [5]; at 11.0 µM 10% | [5]; at 33.0 µM 15% | [5]; [17] 40% | [5]; at 50.0 µM 33.2% | [5]; at 100.0 µM 36% | [6]; at 1.2 µM 27% | [6]; at 3.7 µM 38% | [6]; at 11.0 µM 38% | [6]; at 33.0 µM 46% | [6]; at 100.0 µM 60% | [7]; [16] 46% | [8]; at 1.2 µM 17% | [8]; at 3.7 µM 25% | [8]; at 11.0 µM 28% | [8]; at 33.0 µM 41% | [8]; at 100.0 µM 51% | [9]; [16] 54% | [9]; [17] 57% | [9]; at 50.0 µM 44.1% | [10]; at 1.2 µM 1% | [10]; at 3.7 µM 6% | [10]; [16] 14% | [10]; at 11.0 µM 19% | [10]; at 33.0 µM 24% | [10]; at 50.0 µM 35.8% | [10]; at 100.0 µM 49% | [11]; at 1.2 µM 5% | [11]; at 3.7 µM 6% | [11]; at 11.0 µM 1% | [11]; at 33.0 µM 14% | [11]; at 100.0 µM 39% | [12]; at 1.2 µM -4% | [12]; at 3.7 µM -3% | [12]; at 11.0 µM -1% | [12]; at 33.0 µM 19% | [12]; at 100.0 µM 50% | [13]; at 1.2 µM 13% | [13]; at 3.7 µM 21% | [13]; at 11.0 µM 31% | [13]; at 33.0 µM 50% | [14]; [16] 46% | [14]; [17] 68% | [14]; at 50.0 µM 56.9% | [15]; at 1.2 µM 14% | [15]; at 3.7 µM 12% | [15]; at 11.0 µM 19% | [15]; at 33.0 µM 28% | [15]; at 100.0 µM 62%
